Here are results for 40 compounds from PubChem BioAssay (Tox21).

Inconclusive results are not listed. Entries that show only a call come without a potency. Activity calls are given as the source filed them. The call rests on the fitted dose curve.
Potency means the concentration at half of the fitted maximal effect.

The test can be described thus: qHTS assay for small molecule disruptors of the mitochondrial membrane potential - cell viability (AID 720634). Further: nearly all actives have a fitted effect of over 20% in size. The following applies: HepG2 viability, ATP luminescence (CellTiter-Glo), 1 h; series mostly up to 83.2 µM. From the text: U.S. Tox21 Program National Center for Advancing Translational Sciences [NCATS] NIH Chemical Genomics Center [NCGC] U.S. Environmental Protection Agency [EPA] National Institutes of Environmental Health Sciences [NIEHS] National Toxicology Program [NTP] U.S. Food and Drug Administration [FDA] Tox21 Assay Overview: Mitochondrial membrane potential (MMP), one of the parameters for mitochondrial function, is generated by mitochondrial electron transport chain that creates an electrochemical gradient by a series of redox reactions. This gradient drives the synthesis of ATP, a crucial molecule for various cellular processes. Measuring MMP in living cells is commonly used to assess the effect of chemicals on mitochondrial function; decreases in MMP can be detected using lipophilic cationic fluorescent dyes. […] The dye accumulates in the mitochondria of healthy cells as aggregates, with red fluorescence. The mitochondrial potential decreases and the dye could not accumulate in the mitochondria and remains in the cytoplasm in monomers, with green fluorescence. In addition to the mitochondrial potential assay, these cells were also used to test the cytotoxicity by determining the cell viability in the culture based on the quantitation of ATP present. The cytotoxicity was measured in the same assay well of MMP assay.
Tox21 Assay Protocol Summary: 2,000 HepG2 cells in 5 uL/well were dispensed into black, clear-bottom 1536-well plates using a Multidrop Combi (Thermo Scientific) dispenser. The assay plates were incubated for an overnight at 37 C to allow cells to attach to the wells, followed by the transfer of 23 nL compound or DMSO vehicle by a pin tool (Kalypsys). The plates were incubated for 1 hr at 37 C and 5% CO2, followed by the addition of 5 uL of 2X m-MPI dye into each well using Flying Reagent Dispenser (Aurora Discovery) and then CellTiter-Glo reagent was added at 4 uL/well and incubated 30 min at room temperature. Then luminescence intensity was quantified on a ViewLux CCD-based plate reader.
Turning to `O=Cc1ccccc1O`, the Potency entry is “inactive”.

With `CC(=O)c1ccccn1`, the Potency result was “inactive”.

`CC(=O)CC/C=C(\C)CCC=C(C)C`: the Potency result was “inactive”.

For the compound `Brc1cc(Oc2cc(Br)c(Br)c(Br)c2Br)c(Br)c(Br)c1Br`, the Potency result was “inactive”.

Consider `CCCCc1oc2ccccc2c1C(=O)c1cc(I)c(OCCN(CC)CC)c(I)c1`, for which the Potency entry was “inactive”.

For the compound `CC(C)Oc1ccc2c(=O)c(-c3ccccc3)coc2c1`, the Potency entry is “inactive”.

On to `CN(C)CCN(Cc1cccs1)c1ccccn1`, for which the Potency entry is “inactive”.

For `Cc1ncc[nH]1`, the Potency result was “inactive”.

Consider `CC(C)=CCCC(C)CCO` (stereo not given), for which the Potency result was “inactive”.

On to `c1cc(-c2ccncc2)ccn1`, for which the Potency result is “inactive”.

On to `c1ccc2c(c1)Oc1ccccc1S2`, for which the Potency result is “inactive”.

As for `CCCCCCCCCC(=O)OC`, the Potency entry was “inactive”.

With `CCCCC(CC)COCC1CO1` (stereo not given), the Potency result is “inactive”.

Turning to `CCCc1c(OCCCCc2nn[nH]n2)ccc(C(C)=O)c1O`, the Potency result is “inactive”.

`COC(=O)CCC(=O)OC`: the Potency result is “inactive”.

Consider `COc1cccc2c1C(=O)c1c(O)c3c(c(O)c1C2=O)C[C@@](O)(C(=O)CO)C[C@@H]3O[C@H]1C[C@H](N)[C@H](O)[C@H](C)O1`, for which the Potency entry is “inactive”.

Regarding `CN(C)CCC=C1c2ccccc2CCc2ccccc21`, the Potency entry was “inactive”.

On to `NC=O`, for which the Potency entry was “inactive”.

As for `Cc1cc2nc3c(=O)[nH]c(=O)nc-3n(C[C@H](O)[C@H](O)[C@H](O)CO)c2cc1C`, the Potency result was “inactive”.

On to `CC(C)CC(C)(O)C#CC(C)(O)CC(C)C` (stereo not given), for which the Potency entry was “inactive”.

As to `Cc1ccc(C)c(O)c1C`, the Potency entry is “inactive”.

With `CCC(C)CO` (stereo not given), the Potency result is “inactive”.

Turning to `Nc1ccc(Nc2ccccc2)cc1`, the Potency result is “inactive”.

On to `C=C(C)C(=O)OCCOC(=O)C(=C)C`, for which the Potency result was “inactive”.

In the case of `Cc1ccc(C(=O)c2cc(O)c(O)c([N+](=O)[O-])c2)cc1`, the Potency entry is “inactive”.

`O=C(Nc1ccc(Cl)cc1)Nc1ccc(Cl)c(Cl)c1`: the Potency was 1.93 µM (active).

On to `O=c1oc(=O)c2cc3c(=O)oc(=O)c3cc12`, for which the Potency entry is “inactive”.

Take `CCCCOCCOCCO`: the Potency result is “inactive”.

`CC(CCC(=O)O)(c1ccc(O)cc1)c1ccc(O)cc1`: the Potency entry was “inactive”.

Turning to `COC(=O)Nc1nc2ccc(S(=O)c3ccccc3)cc2[nH]1` (stereo not given), the Potency entry is “inactive”.

In the case of `Nc1ccc(S(=O)(=O)Nc2cnc3ccccc3n2)cc1`, the Potency result is “inactive”.

Turning to `Cc1cccc(N(C)C(=S)Oc2ccc3ccccc3c2)c1`, the Potency was 17.2 µM (active).

Take `COC(=O)c1ccccc1`: the Potency result is “inactive”.

Consider `Cc1c(OCC(F)(F)F)ccnc1CS(=O)c1nc2ccccc2[nH]1` (stereo not given), for which the Potency entry was “inactive”.

As for `c1ccncc1`, the Potency entry is “inactive”.

In the case of `O=C=Nc1ccc(Cc2ccc(N=C=O)cc2)cc1`, the Potency result was “inactive”.

On to `Nc1ncnc2nc[nH]c12`, for which the Potency entry was “inactive”.

Consider `O=C1c2cccc(O)c2C(=O)c2c(O)cccc21`, for which the Potency entry is “inactive”.

As to `CC(C)OC=O`, the Potency result was “inactive”.

Regarding `O=CCc1ccccc1`, the Potency result was “inactive”.
